Assay outcomes (PubChem BioAssay)
SMN2 splice enh = increases expression of the SMN2 splice variant; 2.8% of 210,000 active; HEK293 SMN2-luciferase splicing reporter, luminescence, 30-36 h; Potency, µM (top dose mostly 46.1 µM), for the others: at the highest dose activity change, positive = activation, actives largely listed as activators; note: % of control where 0% means no effect; nearly all actives have a fitted effect of over 55% in size
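HEK293 cells carry an SMN2 […]–luciferase reporter in which exon 7 inclusion puts luciferase in frame. Cells were plated 10-12 h before compound addition, then incubated 30-36 h at 37C. ONE-Glo luminescence was read; sodium butyrate at 4.5 mM final served as control.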
NPC1 promoter act = activates the NPC1 promoter | Potency, µM (top dose mostly 9.22 µM), for inactives: at the highest dose activation, usual class: activators | AID 485313 | 2.4% of 320,000 active | Huh7 NPC1 promoter luciferase reporter, 24 h; note: % of control where 0% means no effect; nearly all actives have a fitted effect of over 60% in size
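Stable NPC1-promoter luciferase Huh7 line; cpd (DMSO) 24 h, 37 °C, 5% CO2; Amplite luciferase reagent 10 min RT; luminescence readout. qHTS format.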
p53 reactivator = re-activators of mutant p53 | H1299 p53-A138V BP100-luciferase reporter, luminescence, 24 h | Potency, µM (titrated, usually from 92.2 µM), without a hit: top-dose activity change, positive = activation, usual class: activators | 0.063% of 320,000 active; note: % of control where 0% means no effect; nearly all actives have a fitted effect of over 45% in size
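H1299 (p53-null), stable ts p53-A138V + BP100-Luc; 1000 cells/well, Opti-MEM/10% FBS; cpd 4 pt, 1:5; 24 h, 37 deg C, 5% CO2; detection reagent 10 min RT; luminescence.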
Rab9 promoter act = Rab9 promoter activation | AID 485297 | 2.8% of 320,000 active | Huh7 Rab9 promoter-luciferase reporter, luminescence, 24 h | Potency, µM (doses to about 9.22 µM), inactives show at the top dose activation, negative = inhibition, usual class: activators; note: % of control where 0% means no effect; nearly all actives have a fitted effect of over 60% in size
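Luminescence from Amplite-detected luciferase (10 minutes, ambient) reports Rab9 promoter activation. Before that, stable Rab9-luciferase Huh7 cells (1500/well, reduced-serum OP-MEM I plus 10% FBS) were exposed to compound for 24 hours at 37C.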
FLuc counter = counter-screen for miR-21 project: firefly luciferase inhibitors or activators | P08659 | purified FLuc, Km substrates, luminescence inhibition | Potency, µM (top dose mostly 57.5 µM), for the others: at the highest dose activity change, negative = inhibition, most hits filed as inhibitors | 6.9% of 360,000 active | AID 588342;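 note: plate controls were vehicle for no effect and reference inhibitor for full effect; nearly all actives have a fitted effect of over 55% in size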
Target sequence (P08659 whole entry, looked up): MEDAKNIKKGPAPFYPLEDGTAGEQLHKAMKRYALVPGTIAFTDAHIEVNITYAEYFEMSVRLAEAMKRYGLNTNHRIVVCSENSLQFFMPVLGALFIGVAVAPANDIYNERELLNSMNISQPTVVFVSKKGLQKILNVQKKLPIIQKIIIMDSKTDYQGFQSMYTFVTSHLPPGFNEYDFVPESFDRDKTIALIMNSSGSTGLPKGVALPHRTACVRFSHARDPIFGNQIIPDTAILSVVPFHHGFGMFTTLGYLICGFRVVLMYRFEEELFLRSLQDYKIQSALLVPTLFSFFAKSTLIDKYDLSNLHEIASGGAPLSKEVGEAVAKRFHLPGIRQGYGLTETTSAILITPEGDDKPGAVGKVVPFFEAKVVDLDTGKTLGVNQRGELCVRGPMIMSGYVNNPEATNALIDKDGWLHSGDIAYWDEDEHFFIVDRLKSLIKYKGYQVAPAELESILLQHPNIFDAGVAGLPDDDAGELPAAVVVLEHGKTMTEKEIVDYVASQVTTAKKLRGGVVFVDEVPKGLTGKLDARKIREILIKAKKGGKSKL
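Biochemical qHTS of compounds, final roughly 60 µM downward over six points, against 10 nM purified firefly luciferase using Km concentrations of substrates (10 uM D-luciferin, 10 uM ATP) in Tris acetate pH 7.5 buffer; luminescence output.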
ELG1 genotox = genotoxicity induction in ELG1-luciferase HEK293T cells | HEK293T ELG1-luciferase reporter, luminescence, 16 h | Potency, µM (titrated, usually from 46 µM), inactives show top-dose activity change, positive = activation, usual class: activators | 1.3% of 330,000 active | AID 504466; note: % of control where 0% means no effect; nearly all actives have a fitted effect of over 60% in size
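Cells (2,000/well) expressing the ELG1-luciferase fusion are dosed by pin tool and kept 16 hr at 37 °C, 5% CO2. Signal comes from ONE-Glo luciferase reagent after 30 min at room temperature.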
* = called active by the depositor; ? = inconclusive; nt = not tested or not shown. Rows were chosen to be rich in hits. Some 7.3% of all compounds tested hit in one or more screens of this group. Calls come from the whole dose curve; as a rule, active = well fitted curve in the direction sought with a large enough effect; inconclusive = small, poorly fitted or top-dose-only effect, or another doubt; inactive = no such curve, though single readings can be large; an effect the other way counts as inactive or inconclusive. Potency is the fitted concentration of half-maximal effect.

SMILES | SMN2 splice enh | NPC1 promoter act | p53 reactivator | Rab9 promoter act | FLuc counter | ELG1 genotox
COCC(C)Nc1ncnc2c1cnn2-c1ccc(Cl)cc1 (configuration not stated) | nt | 0.71µM* | nt | 0.5µM* | 2.4µM* | nt
FC(F)(F)c1nc2ccccc2nc1N/N=C\c1ccccc1 | -18% | 0% | -4% | 7% | 15µM* | 1%
Cc1cc(C(=O)COC(=O)c2ccc(NC(=O)CC#N)cc2)c(C)n1-c1ccc(OC(F)F)cc1 | nt | nt | 4% | nt | nt | -4%
Cc1ccc(NC(=O)c2ncn[nH]2)cc1 | 15% | 10% | -1% | 2% | 17µM* | 8%
COc1cc(/C=C/C(=O)OCC(=O)Nc2ccc3c(c2)OCCO3)ccc1O | 26% | -1% | -3% | -4% | ? | 0%
Nc1n[nH]c(N)c1N=Nc1cccc(F)c1 | 18% | 2% | -4% | -3% | 24µM* | 5%
O=C(NC(=S)Nc1ccc(CN2CCOCC2)cc1)c1cc2ccccc2o1 | 7% | 6% | 12% | 19% | -2% | 15%
O=Cc1ccc(OCc2ccc3c(c2)OCO3)cc1 | nt | 17% | nt | 2% | 4.8µM* | 18µM*
Cc1cc(C)n2nc(C(=O)Nc3ccc4c(c3)OCO4)nc2n1 | ? | 19% | -9% | 29% | 24µM* | ?
CN(C)S(=O)(=O)c1cccc(NC(=O)c2ccc3c(c2)OCCO3)c1 | nt | 3.2µM* | 23% | ? | 9.5µM* | 0%
Cc1ccnc2nc(C(=O)Nc3ccc4c(c3)OCO4)nn12 | 11µM* | 1.8µM* | ? | 1.6µM* | 11µM* | 2.6µM*
COc1ccc(CCNC(=O)c2ccc(CS(=O)Cc3ccc(C)cc3)o2)cc1OC (configuration not stated) | nt | 1% | -16% | -4% | 0% | -12%
Cc1ccsc1C(=O)OCc1nnc(-c2ccccc2)o1 | nt | nt | 23% | nt | nt | ?
Cc1cccc(OCc2nc3ccccc3n2C)c1 | nt | ? | nt | ? | 24µM* | ?
O=C(Nc1ccc(NC(=O)c2ccc([N+](=O)[O-])cc2[N+](=O)[O-])cc1)c1ccco1 | nt | 1% | 3% | 18% | 2% | 15%
c1ccn2c(SCc3ccc4c(c3)OCCO4)nnc2c1 | 11µM* | ? | ? | 3.5µM* | ? | 21µM*
O=C(NC1CCCCCCC1)NC1CCCCC1 | ? | 3.5µM* | ? | 4µM* | 17µM* | ?
CCN(CC)c1ccc(/C=N/Nc2nc3ccccc3[nH]2)c(O)c1 | -73% | -30% | 18µM* | -28% | 7.6µM* | ?
O=C(OCc1nnc(-c2ccccc2)o1)c1ccccc1 | 9% | 1% | 2% | 15% | 15µM* | 1%
CCOC(=O)c1nc(NCc2ccccc2)sc1C | nt | 19% | 16% | 24% | ? | 12%
Cc1ccc(C(=O)Nn2c(O)c(C=C3N=c4ccccc4=N3)sc2=S)cc1 | 29% | 0% | 10% | 6% | ? | 5%
O=C(COC(=O)c1ccc(-c2nnc(-c3ccccc3)o2)cc1)c1ccccc1 | 2.8µM* | 0.56µM* | 21% | 0.56µM* | 4% | ?
CCN(CC)CCN1C(=O)C(=O)/C(=C(/O)c2ccc(OC)cc2)C1c1cccs1 (configuration not stated) | -1% | 15% | ? | 6% | ? | -3%
Cc1ccccc1/C=C/c1nc2ccccc2c(=O)[nH]1 | nt | ? | -1% | 1.4µM* | 2.1µM* | 10µM*
CCn1nccc1C(=O)Nc1ccc(C(=O)OC(C)C)cc1 | nt | ? | nt | ? | 19µM* | 15%
SMILES | SMN2 splice enh | NPC1 promoter act | p53 reactivator | Rab9 promoter act | FLuc counter | ELG1 genotox
Cc1c(C(=O)O)sc2ncn(C)c(=O)c12 | 16% | -4% | 3% | -1% | 3% | -2%
CSc1cccc(NC(=O)c2cccc3cccnc23)c1 | nt | ? | ? | 26% | 6.7µM* | ?
O=C(COc1ccc(Cl)cc1)OCc1cc(=O)n2nc(C3CCCCC3)sc2n1 | nt | nt | nt | nt | 6% | nt
O=C(O)c1ccc(N/N=C/C2=Cc3ccccc3OC2)cc1 | nt | 0.63µM* | 28% | 1µM* | 0.95µM* | ?
COc1ccc2nc(Nc3ccccc3OC)sc2c1 | 2.8µM* | 1.1µM* | 11% | 0.35µM* | 0.48µM* | ?
N/C(=N\O)c1ccc(NC(=O)c2cccs2)cc1 | 27% | ? | ? | 3.5µM* | 17µM* | ?
N#Cc1ccc(CN2CC3(CCN(C(=O)c4cc(C(F)(F)F)cc(C(F)(F)F)c4)CC3)C2)cc1 | -50% | nt | nt | nt | nt | nt
Cc1ccc(/C=C/C(=O)N2CCCC(C)C2)cc1 (configuration not stated) | 1.1µM* | 1.3µM* | ? | 2.2µM* | 3µM* | 9.2µM*
Nc1ncnc2c1ncn2[C@@H]1O[C@H](C(=O)NC2CC2)[C@H](O)[C@H]1O | 14% | nt | nt | nt | nt | nt
CC(=O)c1ccc(NC(=O)C2(c3ccccc3)CC2(Cl)Cl)cc1 (configuration not stated) | nt | ? | 5% | ? | 27µM* | ?
COc1cc(OC)c(NC(=O)N2CCc3c([nH]c4ccccc34)C2c2ccccc2F)cc1Cl (configuration not stated) | nt | nt | nt | nt | -1% | nt
O=C(c1csnn1)N1CCC2(CC1)CCN(c1ncccn1)CC2 | -9% | nt | nt | nt | nt | nt
Cc1cc(C)n2ncc(/C(N)=N/OC(=O)c3ccccc3F)c2n1 | nt | ? | 15% | ? | 12µM* | ?
Cn1c(=O)c2c(n(Cc3ccccc3)c1=O)NC(=O)C2CC(=O)NCc1cccc(Cl)c1 (configuration not stated) | 8% | 2% | -6% | 3% | -2% | -5%
CCCCNC(=O)c1ccc2c(OCC)n(CCCC)nc2c1 | -20% | 1% | -4% | 4% | -2% | 0%
CCCn1cc(S(=O)(=O)c2cccc(Cl)c2)c(=O)c2cc(F)c(N3CCOCC3)cc21 | nt | nt | nt | nt | -1% | nt
CCc1ccccc1NC(=O)CN1CCCN(Cc2cc(C)ccc2C)S1(=O)=O | nt | nt | nt | nt | -3% | nt
Cc1ccc(Cl)cc1NC(=O)C1CCN(S(=O)(=O)c2cccc3nonc23)CC1 | -4% | nt | nt | nt | -2% | nt
CCOC(=O)c1c(C)[nH]c(C(=O)OCc2ccccc2F)c1C | nt | 1.6µM* | ? | 1.6µM* | 2.7µM* | 1.6µM*
COc1ccc(-n2cc(CNCCc3ncc(C)[nH]3)c(-c3ccccc3Cl)n2)cc1 | nt | -4% | -5% | -4% | 3% | 0%
O=C(Oc1ccc(-c2nnco2)cc1)c1ccco1 | nt | -1% | 17% | -3% | -18% | 0%
CCOc1ccc(NC(=O)c2ccc3c(=O)n4nc(Nc5ccccc5C)sc4nc3c2)cc1 | nt | nt | nt | nt | -2% | nt
CC(=O)c1cccc(NC(=S)N2CCC(Cc3ccccc3)CC2)c1 | -6% | 0% | 0% | -1% | -4% | -8%
Cc1ccc(-c2cc(C(=O)OCC(=O)N(C)C3CCS(=O)(=O)C3)c3ccccc3n2)o1 (configuration not stated) | 54% | 11% | 5% | 13% | ? | 1%
O=C(O)c1ccc(S(=O)(=O)N(Cl)Cl)cc1 | -2% | nt | nt | nt | nt | nt
CCCCc1ccc(-c2nc(N)n[nH]2)cc1 | 6.3µM* | 3.2µM* | ? | 1.6µM* | 6µM* | ?
